In all, about 3,400 compounds went through this assay and about 840 (25%) were called active. Another 11% or so got no clear call; they are omitted. Only a sample is shown. Potency and affinity values are given separately. Unmarked numbers belong to inactive results.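 Rule for the calls: active = fitted half-maximal concentration of signal decrease at or below twice the sample's top tested concentration; inconclusive = flat curve between -70 and -30 percent, or poor fit; inactive = flat within 30 percent, signal rise, or potency above limit.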
assay: T. gondii growth inhibition with IFN-gamma, dose response, cell-based, ME49Luc, HeLa, luciferase, 72 h (AID 1259418); conditions: T. gondii ME49Luc in IFN-y HeLa, stronger effect = lower value, -100% = high-dose IFN-γ control wells; at 19.5 µM unless noted

Compound	max activity
Cc1ccc(C2=NC3(CCN(CC(=O)Nc4c(C)cccc4C)CC3)NC2=O)cc1	10.4% [at 0.16 µM]
COc1ccc2c(c1)NC1(CCN(C(=O)CCC3CCCC3)CC1)c1cccn1-2	10.2% [at 0.16 µM]
COc1ccc(C)cc1NC(=O)N1CCc2nc(-c3ccc(C)cc3)sc2C1	-14.6% [at 0.16 µM]
CCOc1ccc(CCNc2nc(-c3ccc(OC)cc3)nc3ccccc23)cc1	-9.19% [at 0.35 µM]
CCc1cc2c(N3CCC(C(N)=O)(N4CCCCC4)CC3)ncnc2s1	-27.2%
CCOC(=O)CCNC(=O)Nc1ccc(-c2nc(-c3ccccc3)co2)cc1	-13.1% [at 1.35 µM]
COC(=O)c1ccc(NC(=O)COc2nc(C)nc3ccccc23)cc1	16% [at 2.6 µM]
O=C(c1ccco1)N1CCN(c2nc(-c3ccc(Cl)cc3)nc3ccccc23)CC1	16.5% [at 0.35 µM]
O=C(c1ccco1)N1CCC2(CC1)Nc1cc(F)ccc1-n1cccc12	7.86% [at 0.16 µM]
Cc1ccc2c(c1C)-n1cccc1C1(CCN(C(=O)c3ccc(Cl)cc3)CC1)N2	-11.9% [at 0.16 µM]
O=C(CC1Nc2c3ccccc3nc(=S)n2C1=O)NCCC1=CCCCC1 (stereo unspecified)	25.3% [at 0.68 µM]
O=C(CC1N=C2c3ccccc3N=C(SCc3ccccc3F)N2C1=O)NCc1ccco1 (stereo unspecified)	-17.8%
Cc1ccc(CSC2=Nc3ccccc3C3=NC(CC(=O)NCc4ccco4)C(=O)N23)cc1 (stereo unspecified)	10.3% [at 0.35 µM]
Cc1ccc(CSC2=Nc3ccccc3C3=NC(CCC(=O)NCc4ccco4)C(=O)N23)cc1 (stereo unspecified)	39.1%
CC(C)(C)c1ccc(CSC2=Nc3ccccc3C3=NC(CCC(=O)NCc4ccco4)C(=O)N23)cc1 (stereo unspecified)	15.7% [at 0.16 µM]
Cc1nc(OCC(=O)Nc2cccc(Cl)c2)c2ccccc2n1	-6.84% [at 0.35 µM]
Cc1ccc(C)c(-c2coc(-c3ccc(NC(=O)C(C)(C)C)cc3)n2)c1	13.3% [at 0.16 µM]
COCCN1CCN(S(=O)(=O)c2ccccc2)Cc2cccnc21	18.1%
COc1ccc(OC)c(NC(=O)COc2nc(C)nc3ccccc23)c1	27.6% [at 2.6 µM]
Cc1cc(C)cc(NC(=O)COc2nc(C)nc3ccccc23)c1	-16.7% [at 5 µM]
COc1ccc(C)cc1NC(=O)COc1nc(C)nc2ccccc12	17.5% [at 0.68 µM]
Cc1cc(C)c(NC(=O)COc2nc(C)nc3ccccc23)c(C)c1	-16.7% [at 0.68 µM]
COC(=O)c1ccc(Cl)cc1NC(=O)COc1nc(C)nc2ccccc12	29% [at 0.16 µM]
CCc1cccc(C)c1NC(=O)COc1nc(C)nc2ccccc12	13.2% [at 0.68 µM]
CCOC(=O)c1ccccc1NC(=O)COc1nc(C)nc2ccccc12	26.7% [at 10 µM]
Cc1nc(OCC(=O)Nc2cccc(Br)c2)c2ccccc2n1	18% [at 0.35 µM]

Compound	max activity
CCOc1cccc(CC(=O)N2CCC3(CC2)Nc2cc(F)ccc2-n2cccc23)c1OCC	11.6% [at 0.35 µM]
O=C(NCCc1csc(-c2ccccc2)n1)[C@H]1CSCN1C(=O)Cc1ccc(F)cc1	10.7% [at 10 µM]
Cc1ccc(C)c(-c2coc(-c3ccc(NC(=O)NCc4ccc(F)cc4)cc3)n2)c1	-8.97% [at 1.35 µM]
CCOc1ccc(C(=O)N2CCC3(CC2)Nc2ccc(C)c(C)c2-n2cccc23)cc1	-13.2%
Cc1cccc(C(=O)Nc2c(C(=O)NCc3ccccn3)[nH]c3ccccc23)c1	17.8% [at 2.6 µM]
CN(C)CCN1CCC2(CCCN(C(=O)C3CCOC3)C2)C1=O (stereo unspecified)	39.4%
Cc1cccc(-c2nc(Cn3nnc(-c4nc(-c5ccccc5C)no4)c3C)c(C)o2)c1	5.08% [at 0.35 µM]
O=C(Nc1ccc(-c2nc(-c3cccc(Br)c3)co2)cc1)c1ccco1	21.7%
O=C(NCCc1csc(-c2ccccc2)n1)[C@H]1CCCN1C(=O)COc1ccccc1	-18.8%
COc1ccc(NC(=O)COc2nc(C)nc3ccccc23)cc1	19.3% [at 0.68 µM]
Cc1nc(OCC(=O)Nc2ccc(Cl)cc2F)c2ccccc2n1	-13% [at 0.16 µM]
Cc1nc(OCC(=O)Nc2ccc(F)cc2F)c2ccccc2n1	-20.9% [at 1.35 µM]
COc1cc(NC(=O)COc2nc(C)nc3ccccc23)cc(OC)c1	-12.3% [at 0.35 µM]
CCc1nc(OCC(=O)NCc2ccc3c(c2)OCO3)c2ccccc2n1	11.9% [at 0.35 µM]
Cc1nc(OCC(=O)Nc2ccc3c(c2)OCO3)c2ccccc2n1	12.1% [at 5 µM]
Cc1nc(OCC(=O)Nc2ccc(F)cc2)c2ccccc2n1	17.7% [at 10 µM]
Cc1nc(OCC(=O)Nc2ccccc2)c2ccccc2n1	12.4% [at 0.16 µM]
O=C(Cc1ccc(F)cc1)N1CCC2(CC1)Nc1cc(F)ccc1-n1cccc12	16% [at 0.16 µM]
O=C(NCc1ccccc1)Nc1ccc(-c2nc(-c3ccccc3)co2)cc1	42.6%
Cc1cc(C2CCCN2C(=O)Cn2nc(C(F)(F)F)cc2C)no1 (stereo unspecified)	11.8% [at 2.6 µM]
CCCc1cc(C2CCCN2C(=O)Cn2nc(C(F)(F)F)cc2C)no1 (stereo unspecified)	9.64% [at 1.35 µM]
CC(C)c1cc(C2CCCN2C(=O)Cn2nc(C(F)(F)F)c3c2CCCC3)on1 (stereo unspecified)	9.58% [at 2.6 µM]
Cc1cc(C2CCCN2C(=O)Cn2nc(C(F)(F)F)c3c2CCCC3)on1 (stereo unspecified)	-9.58% [at 0.16 µM]
CCc1cc(C2CCCN2C(=O)Cn2nc(C(F)(F)F)c3c2CCCC3)on1 (stereo unspecified)	14.3% [at 0.16 µM]
CC(C)c1cc(C2CCCN2C(=O)Cn2nc(C(F)(F)F)c3c2CCCC3)no1 (stereo unspecified)	6.95% [at 0.16 µM]
COCCCNC(=O)Cn1c(=O)c(S(=O)(=O)c2ccccc2)cc2ccccc21	-8.44% [at 0.35 µM]

Compound	max activity
Cc1ccc(-c2nc3c(s2)CN(S(=O)(=O)c2ccc(Cl)cc2)CC3)cc1	6.55% [at 10 µM]
COc1cccc(CC(=O)N2CCC3(CC2)Nc2cc(OC)ccc2-n2cccc23)c1	12.8% [at 0.35 µM]
COc1ccc(CCNc2nc(SCc3cc(=O)n4cc(Cl)ccc4n3)nc3ccccc23)cc1OC	12.8%
Cc1ccc(Cn2c(CN3CCC(C(=O)NCc4cccnc4)CC3)cc3ccccc32)cc1	16.6% [at 2.6 µM]
CN1C[C@H]2CN(Cc3ccc4c(c3)OCO4)CCC[C@@]2(C(=O)O)C1	12.4%
COc1cccc(C(=O)N2CCC3(CC2)Nc2ccc(Cl)cc2-n2cccc23)c1	7.04% [at 10 µM]
Cc1cccc(OCC(=O)N2CCC(C(=O)NCCc3csc(-c4ccccc4)n3)CC2)c1	9.91%
CN(C)C(=O)c1cc2c(nc1NCC1CC1)CCN(Cc1ccccn1)CC2	32.5%
CCc1cnc(N2CCc3cc(C(=O)NCC4CC4)c(N(C)C)nc3CC2)nc1	-14.2% [at 2.6 µM]
COc1ccc(C(=O)N2CCC3(CC2)Nc2ccc(Cl)cc2-n2cccc23)cc1OC	9.68% [at 0.68 µM]
O=C(Nc1ccc(-c2nc(-c3ccccc3)co2)cc1)C1CCCCC1	11.6% [at 10 µM]
CCc1ccc(-c2noc(-c3nnn(Cc4nc(-c5ccccc5OC)oc4C)c3C)n2)cc1	11.7% [at 1.35 µM]
Cc1cccc(OCC(=O)N2CCC[C@@H]2C(=O)NCCc2csc(-c3ccccc3)n2)c1	9.84% [at 2.6 µM]
COCC(=O)N1CC(=O)N2[C@H](CO)[C@@H](c3ccc(C#CC4CC4)cc3)[C@@H]2C1	39.9%
COCC(=O)N1CC(=O)N2[C@H](CO)[C@H](c3ccc(C#CC4CC4)cc3)[C@@H]2C1	43.4%
O=C(Cc1cccnc1)N1CC(=O)N2[C@@H](CO)[C@H](c3ccc(C#CC4CCCCC4)cc3)[C@@H]2C1	14.3% [at 10 µM]
Cc1ccc(-c2noc(-c3nnn(Cc4nc(-c5ccccc5)oc4C)c3C)n2)cc1C	6.16%
O=C(Cc1cccs1)N1CCC2(CC1)Nc1cc(F)ccc1-n1cccc12	7.4% [at 2.6 µM]
Cc1cccc(S(=O)(=O)N2CCC(C(=O)NCCc3csc(C)n3)CC2)c1	-8.91%
COc1ccccc1-c1nc(Cn2nnc(-c3nc(-c4cccc(OC)c4OC)no3)c2C)c(C)o1	-11.2%
Cc1ccc(-c2noc(-c3nnn(Cc4nc(-c5ccccc5)oc4C)c3C)n2)cc1	8.04%
O=C(Nc1ccc(-c2nc(-c3ccccc3)co2)cc1)Nc1ccc(F)c(Cl)c1	15.9%
CC(C)CNC(=O)C1Cn2ccnc2C2(CCN(c3ncccn3)CC2)O1 (stereo unspecified)	47.8%
Cc1cccc(-c2nc(Cn3nnc(-c4nc(-c5cccc(Br)c5)no4)c3C)c(C)o2)c1	7% [at 0.68 µM]
